Out of some 5,500 compounds screened, about 2,000 (36%) were called active. Not shown: some 18% with an inconclusive outcome. Rule as the data show it: active = normalized growth mostly below about 0.91 (no sharp cut-off); inconclusive = no clear call, values can overlap the other calls; inactive = mostly above about 0.92. The list shows a part of the results.
Experiment: chemical genetic growth profiling, strain panel (AID 1159580);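 also: tested at 20 µM; growth read once vehicle control cultures reached saturation at 30 °C; 1 = growth at the plate median or of vehicle wells; lower values mean less growth of the strain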
Settings: growth OD
[1] = S. cerevisiae deletion strains, locus YMR307W, strain GAS1, stronger effect = lower value
[2] = S. cerevisiae deletion strains, locus YPL055C, strain LGE1, stronger effect = lower value
[3] = S. cerevisiae deletion strains, locus YAL013W, strain DEP1, stronger effect = lower value
[4] = S. cerevisiae deletion strains, locus YBR229C, strain ROT2, stronger effect = lower value
[5] = S. cerevisiae deletion strains, locus YDL101C, strain DUN1, stronger effect = lower value
[6] = S. cerevisiae deletion strains, locus YDR150W, strain NUM1, stronger effect = lower value
[7] = S. cerevisiae deletion strains, locus YEL061C, strain CIN8, stronger effect = lower value
[8] = S. cerevisiae deletion strains, locus YGR078C, strain PAC10, stronger effect = lower value
[9] = S. cerevisiae deletion strains, locus YHR030C, strain SLT2, stronger effect = lower value
[10] = S. cerevisiae deletion strains, locus YHR087W, strain rtc3, stronger effect = lower value
[11] = S. cerevisiae deletion strains, locus YJR043C, strain POL32, stronger effect = lower value
[12] = S. cerevisiae deletion strains, locus YJR075W, strain HOC1, stronger effect = lower value
[13] = S. cerevisiae deletion strains, locus YLR039C, strain RIC1, stronger effect = lower value
[14] = S. cerevisiae deletion strains, locus YLR058C, strain SHM2 (second series), stronger effect = lower value
[15] = S. cerevisiae deletion strains, locus YLR085C, strain ARP6, stronger effect = lower value
[16] = S. cerevisiae deletion strains, locus YLR262C, strain YPT6, stronger effect = lower value
[17] = S. cerevisiae deletion strains, locus YML094W, strain GIM5, stronger effect = lower value
[18] = S. cerevisiae deletion strains, locus YMR219W, strain ESC1, stronger effect = lower value
[19] = S. cerevisiae deletion strains, locus YMR263W, strain SAP30, stronger effect = lower value
[20] = S. cerevisiae deletion strains, locus YNL153C, strain GIM3, stronger effect = lower value
[21] = S. cerevisiae deletion strains, locus YNL298W, strain CLA4 (second series), stronger effect = lower value
[22] = S. cerevisiae deletion strains, locus YNL322C, strain KRE1, stronger effect = lower value
[23] = S. cerevisiae deletion strains, locus YNR030W, strain Alg12, stronger effect = lower value
[24] = S. cerevisiae deletion strains, locus YOL006C, strain TOP1, stronger effect = lower value
[25] = S. cerevisiae deletion strains, locus YPL241C, strain CIN2, stronger effect = lower value
[26] = S. cerevisiae deletion strains, locus YPR135W, strain CTF4, stronger effect = lower value

Measured: normalized growth

O=C1NCN(c2ccccc2)C12CCN(CC1COc3ccccc3O1)CC2 (configuration not stated)
inactive: S. cerevisiae deletion strains, locus YAL040C, strain CLN3, stronger effect = lower value 1 | S. cerevisiae deletion strains, locus YCL061C, strain MRC1 (second series), stronger effect = lower value 1.01 | S. cerevisiae deletion strains, locus YDR363W, strain ESC2, stronger effect = lower value 0.998 | S. cerevisiae deletion strains, locus YER002W, strain NOP16, stronger effect = lower value 1.02 | S. cerevisiae deletion strains, locus YGR229C, strain SMI1, stronger effect = lower value 0.999 | [1] 0.999 | S. cerevisiae deletion strains, locus YNL128W, strain TEP1, stronger effect = lower value 1.04 | S. cerevisiae deletion strains, locus YNL175C, strain NOP13, stronger effect = lower value 1.02 | S. cerevisiae deletion strains, locus YNL197C, strain WHI3, stronger effect = lower value 1.02 | S. cerevisiae deletion strains, locus YNL224C, strain SQS1, stronger effect = lower value 1 | S. cerevisiae deletion strains, locus YOR083W, strain WHI5 (second series), stronger effect = lower value 1.04 | [2] 1.01

N#CCOc1ccc(Cl)cc1Cl
inactive: [3] 0.99 | [4] 0.97 | [5] 0.976 | [6] 0.95 | [7] 0.99 | [8] 0.965 | [9] 0.95 | [10] 0.977 | [11] 0.975 | [12] 0.915 | [13] 1.07 | [14] 0.954 | [15] 1 | [16] 1.01 | [17] 0.983 | [18] 0.955 | [19] 0.987 | [1] 1.06 | [20] 0.997 | [21] 1.02 | [22] 0.96 | [23] 0.997 | [24] 1.06 | [2] 1.12 | [25] 0.985 | [26] 0.968

Cc1cccc(C)c1NC(=O)C(C)Oc1ccc(Cl)cc1Cl (configuration not stated)
inactive: [3] 1.01 | [4] 1 | [5] 1.01 | [6] 1.02 | [7] 0.996 | [8] 1 | [9] 0.989 | [10] 1.01 | S. cerevisiae deletion strains, locus YJL187C, strain SWE1, stronger effect = lower value 1.01 | [11] 1 | [12] 0.998 | S. cerevisiae deletion strains, locus YKL190W, strain CNB1, stronger effect = lower value 0.999 | [13] 0.961 | [14] 0.997 | [15] 1.02 | [16] 0.963 | [17] 1.09 | [18] 1.01 | [19] 1 | [1] 0.929 | [20] 1.02 | [21] 1.02 | [22] 1 | [23] 1.01 | [24] 1.04 | [2] 1.04 | [25] 1.05 | [26] 1.01 | S. cerevisiae strains, strain wild type, stronger effect = lower value 0.995

Source: PubChem BioAssay AID1159580 (chemical genetic matrix, 2015)
